Test systems include HCT-15 colon; HT29 colon; SNB-75 CNS; SNB-19 CNS; U251 CNS; PC-3 prostate; SK-MEL-5 melanoma; UACC-62 melanoma; LOX IMVI melanoma; SK-MEL-28 melanoma; SK-MEL-2 melanoma; EKVX NSCLC; SN12C renal; UO-31 renal; TK-10 renal; ACHN renal; CAKI-1 renal; A498 renal; CCRF-CEM leukemia; MOLT-4 leukemia.
What all share (assay): NCI-60 one-dose screen, 48 h (100 = growth as untreated, 0 = no growth, -100 = all killed)
What all share (conditions): 10 µM unless noted

Results on seven molecules are retold here after PubChem BioAssay (NCI).

This is part of a sample that, as a whole, favours compounds with a hit. Of some 83,000 tested, about 20% had one in any assay.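 Step 1: grow cells in 96-well plates. Step 2: add test compound at a single concentration. Step 3: incubate 48 h. Step 4: record percent growth.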 A number with no mark means an inactive call. Activity calls are given as the source filed them. Rule for the calls: active = growth percent below 10; inactive = the rest.

Regarding `COc1ccc(C2=CN3CC=CCC3CC2=O)cc1` (stereo not given), the growth was 108% with HCT-15 colon; 84.5% with HT29 colon; 103% in the assay with SNB-75 CNS; 107% in the assay on SNB-19 CNS; 91.4% in the assay on U251 CNS; 81.9% in the assay with PC-3 prostate. Besides, the growth with SK-MEL-5 melanoma was 96.4%; in the assay on UACC-62 melanoma, 99.5%; with LOX IMVI melanoma it was 99.8%; in the assay with SK-MEL-28 melanoma, 112%; with SK-MEL-2 melanoma it was 92.1%; with EKVX NSCLC, 104%. Moreover, the growth in the assay with SN12C renal was 97%; in the assay on UO-31 renal, 95.6%; in the assay with TK-10 renal, 103%; with ACHN renal, 115%; in the assay on CAKI-1 renal, 99.7%; with A498 renal, 93.7%. Further, the growth is 108% in the assay on CCRF-CEM leukemia and 95% in the assay on MOLT-4 leukemia.
For `CCCCCCCCCCCCCCCCCCOc1ccccc1CC(=O)NCC[N+]1(C)CCOCC1`, the growth in the assay on HCT-15 colon was 91.1%; with HT29 colon, 29.8%; in the assay on SNB-75 CNS, 46.9%; in the assay with SNB-19 CNS, 25.9%; in the assay with U251 CNS it was 10.1%; in the assay on PC-3 prostate it was -46.4% (active). In addition, the growth in the assay with SK-MEL-5 melanoma is 75%; in the assay with UACC-62 melanoma, 56.3%; in the assay on LOX IMVI melanoma, 55.5%; with SK-MEL-28 melanoma it was 74.7%; in the assay on SK-MEL-2 melanoma, 74.6%; in the assay on EKVX NSCLC, 91.3%. Further, the growth in the assay with SN12C renal is 40.5%; with UO-31 renal, 77.3%; in the assay on TK-10 renal it was 7.69% (active); with ACHN renal it was 84.5%; with CAKI-1 renal, 98.6%; in the assay with A498 renal, 67.4%. Also, the growth is -36.4% (active) in the assay on CCRF-CEM leukemia and 14.6% in the assay on MOLT-4 leukemia.
On to `C/C(=N\Nc1nc(C)cs1)c1cc2ccccc2o1`, for which the growth in the assay with HCT-15 colon is 98.8%; in the assay with HT29 colon, 103%; in the assay with SNB-75 CNS it was 119%; in the assay on SNB-19 CNS, 96.4%; with U251 CNS, 94%; in the assay with PC-3 prostate, 70.2%. Moreover, the growth in the assay on SK-MEL-5 melanoma was 92%; in the assay with UACC-62 melanoma, 85.5%; with LOX IMVI melanoma it was 85.8%; with SK-MEL-28 melanoma, 110%; in the assay on SK-MEL-2 melanoma it was 104%; with EKVX NSCLC, 56.3%. The growth in the assay with SN12C renal was 91.8%; in the assay with UO-31 renal, 55.4%; with TK-10 renal, 134%; in the assay with ACHN renal, 86.6%; in the assay on CAKI-1 renal, 75.9%; in the assay on A498 renal, 99.9%. The growth in the assay with CCRF-CEM leukemia is 79.1%; in the assay on MOLT-4 leukemia it was 85.9%.
For the molecule `CN1CCCc2cc(/C=C3/SC(=S)N(CCc4ccc(O)cc4)C3=O)ccc21`, the growth in the assay with HCT-15 colon is 56.7%; in the assay on HT29 colon, 86.3%; in the assay with SNB-75 CNS, 74.1%; with SNB-19 CNS it was 92.9%; in the assay on U251 CNS it was 94.4%; in the assay on PC-3 prostate it was 67.5%. Further, the growth with SK-MEL-5 melanoma was 92%; with UACC-62 melanoma, 71.9%; in the assay with LOX IMVI melanoma, 77.3%; with SK-MEL-28 melanoma, 88.5%; in the assay with SK-MEL-2 melanoma, 98%; with EKVX NSCLC it was 93.7%. The growth with SN12C renal was 77.3%; in the assay on UO-31 renal, 52.4%; with TK-10 renal, 114%; in the assay on ACHN renal, 87.3%; in the assay with CAKI-1 renal it was 58.8%; in the assay on A498 renal, 73.5%. In addition, the growth with CCRF-CEM leukemia is 14.8%; in the assay on MOLT-4 leukemia it was 51%.
For the molecule `CN1CCN(Cc2cc(NC(=O)c3cccc(C#Cc4cccc5[nH]nc(N)c45)c3)cc(C(F)(F)F)c2)CC1`, the growth in the assay with HCT-15 colon was 10.8%; in the assay with HT29 colon, -15.8% (active); in the assay on SNB-75 CNS, 22.9%; in the assay with SNB-19 CNS, 52.1%; with U251 CNS, 22.2%; in the assay on PC-3 prostate, 27.4%. For the same molecule, the growth in the assay on SK-MEL-5 melanoma was -5.74% (active); with UACC-62 melanoma it was 12.1%; in the assay on LOX IMVI melanoma it was -90.1% (active); in the assay with SK-MEL-28 melanoma, -60.5% (active); with SK-MEL-2 melanoma it was 17.8%; with EKVX NSCLC, 46%. The growth in the assay on SN12C renal was 19.3%; with UO-31 renal, -17% (active); in the assay on TK-10 renal it was 61.4%; in the assay on ACHN renal, 4.75% (active); in the assay on CAKI-1 renal it was 70.8%; in the assay with A498 renal it was 42.6%. Further, the results for the growth with CCRF-CEM leukemia and in the assay with MOLT-4 leukemia were -8.44% (active) and -35.2% (active), respectively.
For `N#Cc1c(Nc2ccc(F)cc2)n[nH]c1-c1cccs1`, the growth in the assay with HCT-15 colon was 97.7%; with HT29 colon, 114%; with SNB-75 CNS it was 85.6%; in the assay on SNB-19 CNS it was 85.6%; in the assay on U251 CNS, 102%; in the assay on PC-3 prostate it was 95.7%. Also, the growth in the assay on SK-MEL-5 melanoma was 97.1%; in the assay with UACC-62 melanoma, 76.9%; in the assay with LOX IMVI melanoma, 95.1%; in the assay with SK-MEL-28 melanoma, 105%; in the assay on SK-MEL-2 melanoma, 117%; in the assay with EKVX NSCLC, 92.6%. Moreover, the growth in the assay on SN12C renal is 89.5%; with UO-31 renal it was 74.1%; in the assay on TK-10 renal, 135%; with ACHN renal, 88.4%; with CAKI-1 renal, 88.9%; with A498 renal it was 103%. Moreover, the growth in the assay with CCRF-CEM leukemia was 100%; in the assay on MOLT-4 leukemia it was 103%.
`CC(C)CCSc1nc(Nc2ccccc2)c(C#N)c(-c2ccccc2)n1`: the growth in the assay on HCT-15 colon was 55.3%; with HT29 colon, 50.7%; with SNB-75 CNS it was -10.1% (active); with SNB-19 CNS, 19.3%; in the assay with U251 CNS, 2.98% (active); with PC-3 prostate, 68.8%. The growth is 95.2% in the assay with SK-MEL-5 melanoma; 89.9% in the assay on UACC-62 melanoma; 25.5% in the assay on LOX IMVI melanoma; 82.1% in the assay with SK-MEL-28 melanoma; 81.4% in the assay with SK-MEL-2 melanoma; 14.7% in the assay with EKVX NSCLC. The growth in the assay with SN12C renal is 27.1%; in the assay with UO-31 renal it was 12.9%; in the assay with TK-10 renal, 24.7%; in the assay with ACHN renal, -21.2% (active); with CAKI-1 renal, 26.8%; with A498 renal it was -8.82% (active). The results for the growth in the assay with CCRF-CEM leukemia and in the assay with MOLT-4 leukemia were 54.9% and 80.7%, respectively.
